# Test results reported in PubChem BioAssay (Tox21).
# “And” between values parts separate entries of the source, which are not always exact repeats. Equal values may be shown once. Records with an inconclusive call do not appear. Where a call stands in place of a potency, no number is given. A structure can be active in one record and inactive in another. The source made the active and inactive calls. Unless noted, calls follow the shape of the dose curve; as a rule, active = well fitted curve in the direction sought with a large enough effect in the repeat runs; inconclusive = weak or mixed curves; inactive = no such curve, though single readings can be large; an effect the other way counts as inactive or inconclusive.
# How the values were obtained:
# [1] = qHTS assay to identify small molecule antagonists of the glucocorticoid receptor (GR) signaling pathway - cell viability counter screen (AID 720693); also: nearly all actives have a fitted effect of over 55% in size
# [2] = qHTS assay for identifying genotoxic compounds that show differential cytotoxicity against isogenic chicken DT40 cell lines with known DNA damage response pathways - wild type cell line (AID 743012); also: nearly all actives have a fitted effect of over 60% in size; also: potency is read from the fitted curve at half-maximal effect
# Procedure, shortened: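 Wild type DT40, 300 cells/well, ~0.5 h settle at 37 C/5% CO2; compounds in DMSO added by pintool; 40 h at 37 C/5% CO2; CellTiter-Glo, 30 min RT; luminescence.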
# [3] = qHTS assay for identifying genotoxic compounds that show differential cytotoxicity against isogenic chicken DT40 cell lines with known DNA damage response pathways - Rev3 mutant cell line (AID 743014); also: nearly all actives have a fitted effect of over 55% in size; also: potency is read from the fitted curve at half-maximal effect
# [4] = qHTS assay for identifying genotoxic compounds that show differential cytotoxicity against isogenic chicken DT40 cell lines with known DNA damage response pathways - Rad54/Ku70 mutant cell line (AID 743015); also: nearly all actives have a fitted effect of over 60% in size; also: potency is read from the fitted curve at half-maximal effect
# [5] = qHTS assay to identify small molecule antagonists of the androgen receptor (AR) signaling pathway - cell viability counter screen (AID 743033; also: nearly all actives have a fitted effect of over 45% in size)
# [6] = qHTS assay to identify small molecule antagonists of the androgen receptor (AR) signaling pathway using the MDA cell line - cell viability counter screen (AID 743041; also: nearly all actives have a fitted effect of over 45% in size)
# Procedure, shortened: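 Viability counter screen run alongside the AR antagonist reporter: cells seeded 5 h before compound, R1881 added, 16 h incubation at 37C without CO2, fluorescent CellTiter-Fluor signal quantified.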
# [7] = target: Androgen receptor (Homo sapiens) (UniProt P10275); assay: qHTS assay to identify small molecule antagonists of the androgen receptor (AR) signaling pathway (AID 743035; active = well fitted inhibition curve with a large enough effect in the signal ratio in the repeat runs, not every such curve was filed as active; the % refers to the signal ratio)
# Chain of Androgen receptor (Homo sapiens) (P10275 whole entry, looked up): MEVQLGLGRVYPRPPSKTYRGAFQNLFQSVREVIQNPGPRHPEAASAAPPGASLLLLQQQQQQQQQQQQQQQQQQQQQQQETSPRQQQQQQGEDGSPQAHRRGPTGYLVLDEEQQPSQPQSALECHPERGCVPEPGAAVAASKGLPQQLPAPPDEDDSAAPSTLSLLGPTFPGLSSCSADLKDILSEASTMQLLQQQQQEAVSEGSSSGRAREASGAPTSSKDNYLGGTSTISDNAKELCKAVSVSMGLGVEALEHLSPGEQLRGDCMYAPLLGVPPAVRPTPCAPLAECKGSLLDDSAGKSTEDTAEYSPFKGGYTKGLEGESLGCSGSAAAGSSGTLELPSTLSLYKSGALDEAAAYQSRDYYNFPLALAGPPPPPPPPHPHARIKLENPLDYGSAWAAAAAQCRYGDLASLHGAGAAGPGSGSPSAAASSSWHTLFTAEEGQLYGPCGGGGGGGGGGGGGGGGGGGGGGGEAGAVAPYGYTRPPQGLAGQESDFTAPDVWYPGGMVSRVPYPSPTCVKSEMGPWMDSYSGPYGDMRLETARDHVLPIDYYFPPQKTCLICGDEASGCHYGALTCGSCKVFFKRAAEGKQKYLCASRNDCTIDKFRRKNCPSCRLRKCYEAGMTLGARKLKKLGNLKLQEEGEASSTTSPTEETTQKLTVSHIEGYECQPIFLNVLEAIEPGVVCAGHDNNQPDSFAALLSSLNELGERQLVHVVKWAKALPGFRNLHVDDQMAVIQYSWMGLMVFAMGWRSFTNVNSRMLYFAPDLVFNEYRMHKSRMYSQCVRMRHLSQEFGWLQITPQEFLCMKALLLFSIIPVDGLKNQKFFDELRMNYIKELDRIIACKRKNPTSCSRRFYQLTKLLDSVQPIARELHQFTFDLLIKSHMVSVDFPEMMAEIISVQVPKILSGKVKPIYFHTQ
# Procedure, shortened: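 Fluorescence from a beta-lactamase FRET substrate (LiveBLAzer B/G, 2 h, room temperature) measured inhibition of R1881-stimulated signaling in GeneBLAzer AR-UAS-bla HEK293 cells exposed to compound for 16 h at 37C.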
# [8] = target: Androgen receptor (Homo sapiens) (UniProt P10275); assay: qHTS assay to identify small molecule agonists of the androgen receptor (AR) signaling pathway (AID 743036; active = well fitted activation curve with a large enough effect in the signal ratio in the repeat runs, with a control signal flat, not every such curve was filed as active; the % refers to the signal ratio)
# Procedure, shortened: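 Fluorescence from a beta-lactamase FRET substrate served as read-out in AR-UAS-bla GripTite HEK293 cells. Cells were treated with DMSO-dissolved compounds for 16 h at 37C, then with LiveBLAzer B/G substrate for 2 h at room temperature.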
# [9] = target: Androgen receptor (Homo sapiens) (UniProt P10275); assay: qHTS assay to identify small molecule agonists of the androgen receptor (AR) signaling pathway using the MDA cell line (AID 743040; also: nearly all actives have a fitted effect of over 20% in size; also: potency is read from the fitted curve at half-maximal effect)
# Procedure, shortened: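 Luminescence from ONE-Glo, read after 30 min at room temperature, reflects MMTV-driven luciferase in MDA-kb2 cells (AR- and GR-responsive). Treatment lasted 16 h at 37C, 0% CO2.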
# [10] = target: Androgen receptor (Homo sapiens) (UniProt P10275); assay: qHTS assay to identify small molecule antagonists of the androgen receptor (AR) signaling pathway using the MDA cell line (AID 743042; also: nearly all actives have a fitted effect of over 55% in size)
# Procedure, shortened: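 MDA-kb2 cells (human breast carcinoma, stably carrying an MMTV-luciferase reporter responsive to AR and GR) were plated at 3,000 cells/well and preincubated 5 hr at 37C, then given compound plus R1881 agonist for 16 h. ONE-Glo luminescence was read.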
SMILES,outcome [1],Potency [2],Potency [3],Potency [4],Potency [5],Potency [6],outcome [7],outcome [8],Potency [9],Potency [10]
C1OCOCO1,inactive,inactive,inactive,inactive,inactive,inactive,–,–,–,–
C[C@](N)(Cc1ccc(O)cc1)C(=O)O,inactive,inactive,inactive,inactive,inactive,inactive,–,–,–,–
Nc1ccccc1S(=O)(=O)O,inactive,inactive,inactive,inactive,inactive,inactive,–,–,–,–
C[N+](C)(C)CCCCCC[N+](C)(C)C,inactive,inactive,inactive,inactive,inactive,inactive,–,–,–,–
CN(C)CCCSc1ccccc1NC(=O)/C=C/c1ccccc1,inactive,26.6 µM (active),13.3 µM (active),29.8 µM (active),inactive,inactive,–,–,–,–
O=C[C@H](O)[C@@H](O)[C@H](O)[C@H](O)CO,inactive,inactive,inactive,inactive,inactive,inactive,–,–,–,–
C[C@H](NC(CCc1ccccc1)C(=O)O)C(=O)N1CCC[C@H]1C(=O)O (stereo partly drawn),inactive,inactive,inactive,inactive,inactive,inactive,–,–,–,–
CCCN(CCC)CCc1cccc2c1CC(=O)N2,inactive,inactive,inactive,inactive,inactive,inactive,–,–,–,–
CC/C=C\CCOC(C)=O,inactive,inactive,inactive,inactive,inactive,inactive,–,–,–,–
CCn1ccnc1CC1COc2ccccc2O1 (stereo not drawn),inactive,inactive,inactive,inactive,inactive,inactive,inactive,inactive,inactive,inactive
O=[N+]([O-])c1ccc(F)cc1F,inactive,inactive,inactive,inactive,inactive,inactive,–,–,–,–
COCCc1ccc(OCC(O)CNC(C)C)cc1 (stereo not drawn),inactive,inactive and 21.1 µM (active),inactive,inactive,inactive,inactive,–,–,–,–
O=C1CC2CC1C1CCCC21 (stereo not drawn),inactive,inactive,inactive,inactive,inactive,inactive,inactive,inactive,54.5 µM (active),inactive
Cc1ccc(Cl)cc1Cl,inactive,inactive,inactive,inactive,inactive,inactive,–,–,–,–
CCCCNC(=O)NCCCC,inactive,inactive,inactive,inactive,inactive,inactive,inactive,–,inactive,inactive
CC(=O)OCC(CCn1cnc2cnc(N)nc21)COC(C)=O,inactive,inactive,inactive,inactive,inactive,inactive,inactive,inactive,inactive,inactive
C=C[Si](OC(=C)C)(OC(=C)C)OC(=C)C,inactive,inactive,inactive,inactive,inactive,inactive,–,–,–,–
OC(CCN1CCCCC1)(c1ccccc1)C1CC2C=CC1C2 (stereo not drawn),inactive,7.5 µM (active) and 9.44 µM (active),15 µM (active) and 13.3 µM (active),23.7 µM (active) and 21.1 µM (active),inactive,–,–,–,–,–
CCCCOCCOCCOCc1cc2c(cc1CCC)OCO2,inactive,24.6 µM (active),inactive,34.7 µM (active),inactive,inactive,inactive,inactive,inactive,inactive
CC(C)(CC(=O)O)C(=O)O,inactive,inactive,inactive,inactive,inactive,inactive,inactive,inactive,inactive,inactive
O=C(CCCN1CCC(O)(c2cccc(C(F)(F)F)c2)CC1)c1ccc(F)cc1,inactive,10.6 µM (active),11.9 µM (active),11.9 µM (active),inactive,–,–,–,–,–
CC(C)(O)C(=O)c1ccccc1,inactive,inactive,inactive,inactive,inactive,inactive,inactive,inactive,inactive,inactive
CCN1CCC[C@H]1CNC(=O)c1cc(S(N)(=O)=O)ccc1OC,inactive,inactive,inactive,inactive,inactive,inactive,inactive,inactive,inactive,inactive
C[C@H]1C[C@@H](O)CC(C)(C)C1,inactive,inactive,inactive,inactive,inactive,inactive,–,–,–,–
N[C@@H](C(=O)N[C@@H]1C(=O)N2C(C(=O)O)=C(Cl)CS[C@H]12)c1ccccc1,inactive,inactive,inactive,inactive,inactive,inactive,–,–,–,–
COC(=O)c1c(Cl)c(Cl)c(C(=O)OC)c(Cl)c1Cl,inactive,inactive and 48.6 µM (active),inactive,inactive,inactive,inactive,–,–,–,–
CC(C)NCC(O)c1ccc(NS(C)(=O)=O)cc1 (stereo not drawn),inactive,inactive,inactive,inactive,inactive,inactive,–,–,–,–
CC(C)(C)NCCNC(C)(C)C,inactive,inactive,inactive,inactive,inactive,inactive,–,–,–,–

SMILES,outcome [1],Potency [2],Potency [3],Potency [4],Potency [5],Potency [6],outcome [7],outcome [8],Potency [9],Potency [10]
CCc1ccc(O)c(OC)c1,inactive,inactive,inactive,inactive,inactive,inactive,–,–,–,–
Cc1c(O)cccc1O,inactive,inactive,inactive,inactive,inactive,inactive,–,–,–,–
OC[C@]1(O)OC[C@@H](O)[C@H](O)[C@@H]1O,inactive,inactive,inactive,inactive,inactive,inactive,–,–,–,–
COc1ccc2c(c1)c(CC(=O)OCC(=O)O)c(C)n2C(=O)c1ccc(Cl)cc1,inactive,inactive,inactive,inactive,inactive,inactive,inactive,–,inactive,inactive
O=Cc1cccc([N+](=O)[O-])c1,inactive,inactive,inactive,inactive,inactive,inactive,–,–,–,–
CCCCCCCCCCCCCCCCC,inactive,inactive,inactive,inactive,inactive,inactive,–,–,–,–
Cc1nc2c([nH]1)c(=O)n(C)c(=O)n2Cc1ccco1,inactive,inactive,inactive,inactive,inactive,inactive,–,–,–,–
CCCc1cc(C(N)=S)ccn1,inactive,inactive,inactive,inactive,inactive,inactive,–,–,–,–
CC(=O)CC(C)C,inactive,inactive,inactive,inactive,inactive,inactive,inactive,inactive,inactive,inactive
CC(=O)N(CC(O)CO)c1c(I)c(C(=O)NCCO)c(I)c(C(=O)NCC(O)CO)c1I (stereo not drawn),inactive,inactive,inactive,inactive,inactive,inactive,–,–,–,–
NC(=O)COCCN1CCN(C(c2ccccc2)c2ccc(Cl)cc2)CC1 (stereo not drawn),inactive,33.5 µM (active),8.41 µM (active),26.6 µM (active),inactive,inactive,inactive,–,inactive,inactive
CCSC(=O)N(CC(C)C)CC(C)C,inactive,inactive,inactive,–,inactive,inactive,inactive,inactive,inactive,inactive
CCCCOCCOCCOCCCC,inactive,inactive,inactive,–,inactive,inactive,–,–,–,–
CC(C)c1cc2c(cc1S(=O)(=O)O)[C@@]1(C)CCC[C@@](C)(C(=O)O)[C@@H]1CC2,inactive,inactive,inactive,–,inactive,inactive,–,–,–,–
CC(C)(O)C#CC(C)(C)O,inactive,inactive,inactive,inactive,inactive,inactive,–,–,–,–
COC(=O)c1ccc(C)cc1C1=NC(C)(C(C)C)C(=O)N1 (stereo not drawn),inactive,inactive,inactive,inactive,inactive,inactive,–,–,–,–
CC(C(=O)O)c1ccc(CC2CCCC2=O)cc1 (stereo not drawn),inactive,inactive,inactive,inactive,inactive,inactive,–,–,–,–
OCCOc1ccc(OCCO)cc1,inactive,inactive,inactive,inactive,inactive,inactive,–,–,–,–
O=C(O)Cc1ccc(CCNS(=O)(=O)c2ccc(Cl)cc2)cc1,inactive,inactive,inactive,inactive,inactive,inactive,–,–,–,–
CC(=O)OCC(=O)[C@@]1(O)CCC2C3CCC4=CC(=O)CC[C@]4(C)C3[C@@H](O)C[C@@]21C (stereo partly drawn),inactive,inactive,inactive,inactive,inactive,inactive,–,–,–,–
O=C(O)CCCl,inactive,inactive,inactive,–,inactive,–,–,–,–,–
Cc1ccc(C#N)cc1,inactive,inactive,inactive,inactive,inactive,inactive,–,–,–,–
CCC(C)C1CCCCC1=O (stereo not drawn),inactive,inactive,inactive,inactive,inactive,inactive,–,–,–,–
C=COCC1CCC(CO)CC1 (stereo not drawn),inactive,inactive,inactive,inactive,inactive,inactive,–,–,–,–
COCCCOCCCOC,inactive,inactive,inactive,inactive,inactive,inactive,–,–,–,–
CO/N=C(/C(=O)N[C@@H]1C(=O)N2C(C(=O)OCOC(=O)C(C)(C)C)=C(C)CS[C@H]12)c1csc(N)n1,inactive,inactive,inactive,inactive,inactive,inactive,–,–,–,–
NCCCNCCSP(=O)(O)O,inactive,inactive,inactive,inactive,inactive,inactive,–,–,–,–
